Values joined by “and” are separate entries in the source; they are usually repeats but may differ in a detail not shown here. Equal entries are not always repeated. About 83,000 compounds went through this panel and 20% of them were active in at least one assay; those are over-represented in the sample as a whole.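 Results are percent growth after 48 hours of single-concentration exposure. 100 means growth as in untreated cells, lower positive values show inhibition; negative values down to -100 show cell death.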 Active and inactive are the calls of the source. How the source made its calls: active means growth percent below 10; inactive means the rest.
System: HL-60(TB) leukemia
Test: NCI-60 one-dose screen, 48 h (100 = growth as untreated, 0 = no growth, -100 = all killed)
Conditions: 10 µM unless noted

| Structure (SMILES) | growth |
| --- | --- |
| Cc1nc(N)sc1Sc1nc2ccc(Cl)cc2c(=O)n1-c1ccc(Oc2ccccc2)cc1 | 59.4% (inactive) |
| O=C(Nc1cccc(-n2cc(-c3ccncc3)c(-c3ccc(Cl)c(O)c3)n2)c1)Nc1cccc(C(F)(F)F)c1 | 12.5% (inactive) |
| CCN(CC)CCCN1C(=O)c2c(c(C)c3c(oc4cc(O)ccc43)c2C)C1=O | -47.9% (active) |
| COc1ccc(/C=C/c2nc(Nc3ccc(Cl)cc3)c3ccccc3n2)cc1 | -11.3% (active) |
| COc1ccc(NC2=NC(C)(CO)CS2)cc1 (centres undefined) | 91.1% (inactive) |
| CC(=O)c1ccc2c(c1)N(CCCN1CCN(CCO)CC1)c1ccccc1S2 | 73.9% (inactive) and 2.94% (active) |
| O=C(/C(=C/c1ccc([N+](=O)[O-])cc1)SCc1ccc(F)cc1)c1ccc(Cl)cc1 | 64.2% (inactive) |
| N#Cc1ccc(OC(=O)Nc2cc(Cl)cc(Cl)c2)cc1 | -0.568% [100 µM] (active) |
| CC(=O)Nc1cccc2c1CCCC2 | 89.5% (inactive) and 105% (inactive) |
| CCN1CCN(c2cc(C(=O)Nc3nc(-c4cc(OC)c(OC)c(OC)c4)cs3)cc(C(F)(F)F)c2)CC1 | 41.4% (inactive) |
| O=C(Nc1nc2ccc(F)cc2s1)c1cccnc1Nc1ccc(Cl)cc1 | 33.3% (inactive) |
| O=c1c2ccccc2c2nccn2c2cc(Cl)ccc12 | 30.3% (inactive) |
| CC(C)N(Cc1ccccc1)c1c(S)ssc1=S | -23.3% (active) |
| CC(C)(C)[Si](C)(C)O[C@H]1C(=O)C=CN2CC=C[C@@H]12 | 89.5% [100 µM] (inactive) |
| O=C1N[C@@H]2NC(=[N+]3CCOCC3)N[C@@H]2N1 | 98% (inactive) |
| O=C1/C(=C\c2ccc3nccnc3c2)SC(=S)N1CCc1ccc(O)cc1 | 75.6% (inactive) |
| CC(C)(O)C#CC#CC(C)(C)O | 104% (inactive) |
| COc1cc2c(c(OC)c1OC)CCC(c1cccc(C(=O)Nc3cccc(Br)c3)c1)O2 (centres undefined) | 101% (inactive) |
| COc1cc(-c2ncn(/C=C\C(=O)OC(C)C)n2)cc(C(F)(F)F)c1 | 7.55% (active) |
| O=C(Nc1ccc(Cl)c(Cl)c1)Nc1ccc(Cl)c([N+](=O)[O-])c1 | -39.9% (active) |

| Structure (SMILES) | growth |
| --- | --- |
| COc1nccnn1 | 185% (inactive) |
| COc1ccc(-c2nnc(COc3ccc(NC(=O)Nc4ccc(Cl)c(C(F)(F)F)c4)cc3F)o2)cc1 | -18.5% (active) |
| Clc1ccc2c(NCCNc3nc(N4CCCCC4)nc4ccccc34)ccnc2c1 | -61.2% (active) |
| CN(C)c1ccc(C(Cc2ccc3ccccc3n2)Cc2ccc3ccccc3n2)cc1 | 16% (inactive) and 73.5% (inactive) |
| C=C(C)[C@@H]1CC[C@]2(C(=O)NCCNCCN)CC[C@]3(C)[C@H](CC[C@@H]4[C@@]5(C)C/C(=C/c6ccncc6)C(=O)C(C)(C)[C@@H]5CC[C@]43C)[C@@H]12 | 74.1% (inactive) |
| O=[N+]([O-])c1ccc(Oc2ccccc2)cc1 | 96.8% (inactive) and 79.2% (inactive) |
| Cc1nc2ccc(-n3ncc(C(=O)c4cc5ccccc5[nH]4)c3N)cc2[nH]1 | 36.5% (inactive) |
| Cc1cc(C(C)(C)c2cc(C)c(O)c(CN(C)C)c2)cc(CN(C)C)c1O | 81.1% (inactive) |
| C(=C\c1nc2ccccc2[nH]1)/c1nc2ccccc2[nH]1 | 93.4% (inactive) |
| COc1cc(OC)c2sc(-c3ccc(-n4cncc4-c4ccc(OC)c(OC)c4)cc3)nc2c1 | 58.5% (inactive) |
| CN(C)CCCn1c2c(c3ncccc3c1=O)C(=O)c1ccccc1-2 | 45.6% (inactive) |
| C[C@]12C[C@H]1CC[C@]1(C)[C@@H]2CC[C@@]23C[C@H](CC[C@H]21)[C@@](O)(CO)C3 | 103% (inactive) |
| CCOC(=O)c1cc(C(=O)c2cc(OC)c(OC)c(OC)c2)n2ncccc12 | -32.5% (active) |
| CCCCN[C@H]1CC[C@@]2(C)[C@@H](CC[C@@]3(C)[C@H]2[C@H](O)C[C@H]2/C(=C(\CCC=C(C)C)C(=O)OC)[C@@H](OC(C)=O)C[C@@]23C)[C@@H]1C | 0.474% (active) |
| Cn1cc(-c2nonc2-c2c[nH]c3ccc(Br)cc23)c2cc(Br)ccc21 | 54% (inactive) |
| COc1ccc2[nH]c(O)c(C(=Nc3ccc(N(C)C(=O)CN4CCN(C)CC4)cc3)c3ccccc3)c2c1 | -14.9% (active) |
| COc1ccc(-c2nc3sccn3c2/C=C/C(=O)c2ccc3c(c2)OCO3)cc1 | 79.6% (inactive) |
| CCOC(=O)c1cn2ncnc(Oc3ccc(NC(=O)NC4CCCCC4)c(Cl)c3)c2c1C | 70.9% (inactive) |
| COc1cc2oc(-c3cccc(NC(=O)c4ccccc4)c3)cc(=O)c2c(OC)c1OC | 60.5% (inactive) |

Source: PubChem BioAssay (NCI)
